From PubChem BioAssay AID1159580 (chemical genetic matrix, 2015)
About 2,000 (36%) of roughly 5,500 compounds were called active. Inconclusive results (about 18%) are left out. Cut-off read from the data, not from the text of the source: active = normalized growth mostly below about 0.91 (no sharp cut-off); inconclusive = no clear call, values can overlap the other calls; inactive = mostly above about 0.92. The list shows a part of the results.

Assay: chemical genetic growth profiling, strain panel (AID 1159580);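 note: tested at 20 µM; growth read once vehicle control cultures reached saturation at 30 °C; 1 = growth at the plate median or of vehicle wells; lower values mean less growth of the strain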
Details: S. cerevisiae deletion strains, growth OD
[1] = locus YAR019C, strain CDC15, hits give low values
[2] = locus YBL105C, strain PKC1, hits give low values
[3] = locus YBR135W, strain CKS1, hits give low values
[4] = locus YBR136W, strain MEC1, hits give low values
[5] = locus YBR160W, strain CDC28, hits give low values
[6] = locus YDL017W, strain CDC7, hits give low values
[7] = locus YDL028C, strain MPS1, hits give low values
[8] = locus YDL101C, strain DUN1, hits give low values
[9] = locus YDL108W, strain KIN28, hits give low values
[10] = locus YDL132W, strain cdc53, hits give low values
[11] = locus YDL214C, strain PRR2, hits give low values
[12] = locus YDR052C, strain DBF4, hits give low values
[13] = locus YDR054C, strain cdc34, hits give low values
[14] = locus YDR226W, strain ADK1, hits give low values
[15] = locus YDR477W, strain SNF1, hits give low values
[16] = locus YER123W, strain YCK3, hits give low values
[17] = locus YER133W, strain GLC7, hits give low values
[18] = locus YFL009W, strain cdc4, hits give low values
[19] = locus YFL029C, strain CAK1, hits give low values
[20] = locus YFR003C, strain YPI1, hits give low values
[21] = locus YFR019W, strain FAB1, hits give low values
[22] = locus YFR028C, strain CDC14, hits give low values
[23] = locus YGR040W, strain KSS1, hits give low values
[24] = locus YGR052W, strain FMP48, hits give low values
[25] = locus YGR092W, strain DBF2, hits give low values
[26] = locus YHR030C, strain SLT2, hits give low values
[27] = locus YHR079C, strain IRE1, hits give low values
[28] = locus YHR082C, strain KSP1, hits give low values
[29] = locus YHR205W, strain SCH9, hits give low values
[30] = locus YIL147C, strain SLN1, hits give low values
[31] = locus YJL095W, strain BCK1, hits give low values
[32] = locus YJL157C, strain FAR1, hits give low values
[33] = locus YJR016C, strain ILV3, hits give low values
[34] = locus YJR066W, strain TOR1 (second series), hits give low values
[35] = locus YJR066W, strain TOR1, hits give low values
[36] = locus YKL048C, strain ELM1, hits give low values
[37] = locus YKL067W, strain YNK1, hits give low values
[38] = locus YKL101W, strain HSL1, hits give low values
[39] = locus YKL193C, strain SDS22, hits give low values
[40] = locus YKL203C, strain TOR2, hits give low values
[41] = locus YLR113W, strain HOG1, hits give low values
[42] = locus YLR133W, strain CKI1, hits give low values
[43] = locus YLR403W, strain SFP1, hits give low values
[44] = locus YML070W, strain DAK1, hits give low values
[45] = locus YMR001C, strain CDC5, hits give low values
[46] = locus YMR205C, strain PFK2 (second series), hits give low values
[47] = locus YMR277W, strain FCP1, hits give low values
[48] = locus YNL006W, strain LST8, hits give low values
[49] = locus YNL020C, strain ARK1, hits give low values
[50] = locus YNL161W, strain CBK1, hits give low values
[51] = locus YNL183C, strain NPR1, hits give low values
[52] = locus YNL207W, strain RIO2, hits give low values
[53] = locus YNL222W, strain SSU72, hits give low values
[54] = locus YNL307C, strain MCK1 (second series), hits give low values
[55] = locus YOL078W, strain AVO1, hits give low values
[56] = locus YOL136C, strain PFK27, hits give low values
[57] = locus YOR061W, strain CKA2, hits give low values
[58] = locus YOR119C, strain RIO1, hits give low values
[59] = locus YOR231W, strain MKK1, hits give low values
[60] = locus YOR329C, strain SCD5, hits give low values
[61] = locus YPL031C, strain PHO85, hits give low values
[62] = locus YPL153C, strain RAD53, hits give low values
[63] = locus YPL204W, strain HRR25, hits give low values
[64] = locus YPL209C, strain IPL1, hits give low values
[65] = locus YPL256C, strain CLN2, hits give low values
[66] = locus YPR025C, strain CCL1, hits give low values
[67] = locus YPR106W, strain ISR1, hits give low values
[68] = locus YPR111W, strain DBF20, hits give low values
[69] = strain NNK1, hits give low values
[70] = strain TSCII, hits give low values

Measured: normalized growth

COc1ccc(CC2CCC(=NOC(=O)c3ccc(C(C)(C)C)cc3)CC2)cc1 (stereo unspecified)
active: [26] 0.828 | [41] 0.844
inactive: [1] 0.991 | [2] 1.01 | [3] 0.988 | [4] 0.985 | [5] 0.993 | [6] 0.982 | [7] 0.984 | [8] 0.977 | [9] 0.984 | [10] 0.977 | [11] 0.947 | [12] 0.975 | [13] 0.98 | [14] 0.979 | [15] 0.946 | [16] 0.927 | [17] 0.936 | [18] 0.969 | [19] 0.988 | [20] 0.983 | [21] 0.972 | [22] 0.975 | [23] 0.936 | [24] 0.958 | [25] 0.999 | [27] 0.999 | [28] 1.01 | [29] 0.999 | [30] 0.978 | [31] 0.952 | locus YJL128C, strain PBS2, hits give low values 0.993 | [32] 0.955 | [33] 0.99 | [34] 0.909 | [35] 1.06 | [36] 0.953 | [37] 0.951 | [38] 0.941 | [39] 0.987 | [40] 1.01 | [42] 0.961 | [43] 1.01 | [44] 0.93 | [45] 0.986 | [46] 0.959 | [47] 0.976 | [48] 1 | [49] 0.964 | [50] 0.994 | [51] 1.06 | [52] 0.973 | [53] 0.993 | [54] 0.94 | [55] 0.988 | [56] 0.956 | [57] 0.963 | [58] 1.02 | [59] 0.975 | [60] 0.998 | [61] 0.937 | [62] 0.924 | [63] 0.916 | [64] 0.988 | [65] 0.881 | [66] 0.999 | [67] 0.986 | [68] 0.98 | [69] 0.977 | [70] 0.978

COc1ccc(CC2CCC(=NOC(=O)c3c(Cl)cccc3Cl)CC2)cc1 (stereo unspecified)
inactive: [1] 1.03 | [3] 1.04 | [4] 1.05 | [5] 1.05 | [6] 1.04 | [7] 1.04 | [8] 0.994 | [9] 1.04 | [10] 1.01 | [11] 0.948 | [12] 0.99 | [13] 1.02 | [14] 1.02 | [15] 0.956 | [16] 0.938 | [17] 0.949 | [18] 1.02 | [19] 1.03 | [20] 1.04 | [21] 0.971 | [22] 1 | [23] 0.957 | [24] 0.98 | [25] 1.01 | [27] 1 | [28] 1.03 | [29] 1 | [30] 1.04 | [31] 0.984 | [32] 0.962 | [33] 1.01 | [34] 0.928 | [35] 1.06 | [36] 0.976 | [37] 0.959 | [38] 0.966 | [39] 1.02 | [40] 1.01 | [42] 0.98 | [43] 1.01 | [44] 0.953 | [45] 1.03 | [46] 0.962 | [47] 1.02 | [48] 1.05 | [49] 0.977 | [50] 1.05 | [51] 1.05 | [52] 1.01 | [53] 1.06 | [54] 0.963 | [55] 1.03 | [56] 0.961 | [57] 0.971 | [58] 1.03 | [59] 1.02 | [60] 1.05 | [61] 0.952 | [62] 0.948 | [63] 0.929 | [64] 1.04 | [65] 0.941 | [67] 1.04 | [68] 1.04 | [69] 1.03 | [70] 1.02
active: [2] 1.06 [resistant] | [26] 0.829 | [41] 0.854 | [66] 1.06 [resistant]
